Experimental data: the supplement of paper PMC11732987, “Enantioselective OTUD7B fragment discovery through chemoproteomics screening and high-throughput optimisation” (Communications Chemistry, 2025)

Experiments:
Assay in all cases: log2 ratio of Biotin-Ahx-Ub-VS probe labelling (fragment/DMSO); higher = less target engagement (more negative = stronger competition), active = hit call of the paper (q ≤ 0.05, log2 ratio ≤ -1)
Conditions in all cases: compound concentration: 200 uM; treatment time: 3 h
USP19 = target: T1, USP19 (UniProt O94966)
T1 sequence (whole entry): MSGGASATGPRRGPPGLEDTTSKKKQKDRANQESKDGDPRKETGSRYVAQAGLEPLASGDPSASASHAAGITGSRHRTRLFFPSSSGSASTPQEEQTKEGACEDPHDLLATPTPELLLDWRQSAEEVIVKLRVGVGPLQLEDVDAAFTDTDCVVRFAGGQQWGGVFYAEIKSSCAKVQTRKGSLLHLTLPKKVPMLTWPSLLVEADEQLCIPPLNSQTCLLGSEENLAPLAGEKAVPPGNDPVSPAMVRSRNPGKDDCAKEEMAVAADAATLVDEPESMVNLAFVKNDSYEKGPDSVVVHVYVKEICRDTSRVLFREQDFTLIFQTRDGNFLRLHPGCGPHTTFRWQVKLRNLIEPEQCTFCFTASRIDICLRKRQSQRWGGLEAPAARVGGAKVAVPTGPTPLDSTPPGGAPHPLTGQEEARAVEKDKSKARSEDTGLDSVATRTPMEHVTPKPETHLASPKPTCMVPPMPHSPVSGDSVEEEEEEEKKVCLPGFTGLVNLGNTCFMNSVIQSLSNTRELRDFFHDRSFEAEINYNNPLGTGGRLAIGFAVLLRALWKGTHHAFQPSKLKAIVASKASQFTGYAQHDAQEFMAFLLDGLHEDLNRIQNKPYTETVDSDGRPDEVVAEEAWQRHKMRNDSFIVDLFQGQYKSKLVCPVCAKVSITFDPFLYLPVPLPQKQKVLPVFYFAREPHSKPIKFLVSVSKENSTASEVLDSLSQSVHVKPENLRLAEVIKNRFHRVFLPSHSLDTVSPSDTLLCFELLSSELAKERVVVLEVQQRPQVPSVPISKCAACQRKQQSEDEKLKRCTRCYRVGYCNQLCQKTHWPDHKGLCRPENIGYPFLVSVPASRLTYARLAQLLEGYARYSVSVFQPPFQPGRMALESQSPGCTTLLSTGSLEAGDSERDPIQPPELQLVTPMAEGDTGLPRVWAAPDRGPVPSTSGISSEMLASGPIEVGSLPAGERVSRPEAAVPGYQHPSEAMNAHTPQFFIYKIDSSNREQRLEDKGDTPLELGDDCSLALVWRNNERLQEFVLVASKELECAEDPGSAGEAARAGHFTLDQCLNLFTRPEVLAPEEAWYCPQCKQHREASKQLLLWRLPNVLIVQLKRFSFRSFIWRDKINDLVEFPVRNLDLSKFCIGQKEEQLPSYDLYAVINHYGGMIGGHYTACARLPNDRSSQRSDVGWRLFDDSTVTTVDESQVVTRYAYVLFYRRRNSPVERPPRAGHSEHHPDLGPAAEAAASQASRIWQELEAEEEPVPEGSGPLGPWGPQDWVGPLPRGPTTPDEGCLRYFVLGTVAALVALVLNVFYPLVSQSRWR
Outline: (§1)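 The table lists average log2 ratios of fragment over vehicle, from an unpaired t-test on global-median-normalised Spectronaut label-free quantities. Proteins with ≥2 unique peptides were used. Samples were HEK293T lysate (495 µg) treated in triplicate with fragment at 200 µM or vehicle for 3 h, then with Biotin-Ahx-Ub-VS (0.5 µM final) for 1 h, with labelled DUBs NeutrAvidin-enriched and run by diaPASEF LC-MS/MS.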

USP24 = USP24 (UniProt Q9UPU5)
Outline: as §1

USP25 = target: T2, USP25 (UniProt Q9UHP3)
T2 sequence (whole entry): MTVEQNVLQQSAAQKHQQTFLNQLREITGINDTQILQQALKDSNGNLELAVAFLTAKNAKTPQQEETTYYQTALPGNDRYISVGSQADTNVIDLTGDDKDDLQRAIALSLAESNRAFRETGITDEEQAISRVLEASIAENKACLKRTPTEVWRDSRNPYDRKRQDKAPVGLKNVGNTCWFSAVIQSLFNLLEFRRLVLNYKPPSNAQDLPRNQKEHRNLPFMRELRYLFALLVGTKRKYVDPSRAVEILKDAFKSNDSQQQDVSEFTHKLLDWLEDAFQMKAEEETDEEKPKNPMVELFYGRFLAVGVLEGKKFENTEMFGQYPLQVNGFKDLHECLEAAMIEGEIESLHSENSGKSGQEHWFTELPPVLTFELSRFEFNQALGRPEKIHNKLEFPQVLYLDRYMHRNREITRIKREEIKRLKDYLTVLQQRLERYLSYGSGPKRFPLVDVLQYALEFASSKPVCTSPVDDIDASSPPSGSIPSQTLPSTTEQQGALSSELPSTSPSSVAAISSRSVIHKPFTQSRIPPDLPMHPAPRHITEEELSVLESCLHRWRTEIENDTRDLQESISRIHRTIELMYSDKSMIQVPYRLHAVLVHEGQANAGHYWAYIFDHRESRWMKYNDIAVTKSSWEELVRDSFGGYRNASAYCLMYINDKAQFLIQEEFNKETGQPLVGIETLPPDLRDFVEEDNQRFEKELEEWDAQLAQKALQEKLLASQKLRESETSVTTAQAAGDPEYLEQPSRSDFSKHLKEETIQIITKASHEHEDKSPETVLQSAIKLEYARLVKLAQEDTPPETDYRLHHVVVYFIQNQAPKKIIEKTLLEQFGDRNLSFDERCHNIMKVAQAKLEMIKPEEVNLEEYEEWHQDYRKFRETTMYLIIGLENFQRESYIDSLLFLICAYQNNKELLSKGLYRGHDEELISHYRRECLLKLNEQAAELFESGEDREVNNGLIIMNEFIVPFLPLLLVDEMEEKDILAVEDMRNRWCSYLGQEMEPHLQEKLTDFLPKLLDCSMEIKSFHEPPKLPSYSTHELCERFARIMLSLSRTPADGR
Outline: as §1

USP28 = target: T3, USP28 (UniProt Q96RU2)
T3 sequence (whole entry): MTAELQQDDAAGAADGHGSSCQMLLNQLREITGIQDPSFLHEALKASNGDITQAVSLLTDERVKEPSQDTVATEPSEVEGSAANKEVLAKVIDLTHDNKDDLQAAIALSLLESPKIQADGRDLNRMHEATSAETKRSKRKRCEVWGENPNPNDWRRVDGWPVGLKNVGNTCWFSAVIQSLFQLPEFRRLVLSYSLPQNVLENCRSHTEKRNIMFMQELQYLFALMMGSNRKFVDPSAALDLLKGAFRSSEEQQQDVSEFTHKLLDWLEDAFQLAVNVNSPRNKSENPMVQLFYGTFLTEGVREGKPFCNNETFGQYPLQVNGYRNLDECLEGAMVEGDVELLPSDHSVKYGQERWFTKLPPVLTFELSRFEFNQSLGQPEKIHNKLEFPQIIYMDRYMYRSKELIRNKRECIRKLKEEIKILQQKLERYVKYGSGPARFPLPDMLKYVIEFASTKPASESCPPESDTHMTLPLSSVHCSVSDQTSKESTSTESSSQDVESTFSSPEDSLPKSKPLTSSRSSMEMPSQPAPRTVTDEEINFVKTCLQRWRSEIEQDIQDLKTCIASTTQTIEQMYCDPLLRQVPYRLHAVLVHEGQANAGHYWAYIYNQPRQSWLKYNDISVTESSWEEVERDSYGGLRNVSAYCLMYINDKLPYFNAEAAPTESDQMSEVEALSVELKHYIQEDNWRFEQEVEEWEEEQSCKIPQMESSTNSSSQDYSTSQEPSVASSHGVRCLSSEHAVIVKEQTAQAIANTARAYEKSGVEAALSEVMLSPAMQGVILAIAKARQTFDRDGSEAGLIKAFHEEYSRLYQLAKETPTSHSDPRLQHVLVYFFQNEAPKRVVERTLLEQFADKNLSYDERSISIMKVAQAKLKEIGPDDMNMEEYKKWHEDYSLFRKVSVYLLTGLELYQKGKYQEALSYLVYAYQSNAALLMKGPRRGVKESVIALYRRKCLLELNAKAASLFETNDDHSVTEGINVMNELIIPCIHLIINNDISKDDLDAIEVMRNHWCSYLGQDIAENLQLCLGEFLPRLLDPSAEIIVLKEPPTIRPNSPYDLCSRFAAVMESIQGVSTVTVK
Outline: as §1

Measured: log2 ratio of Biotin-Ahx-Ub-VS probe labelling

USP24, sequence (Q9UPU5 whole entry): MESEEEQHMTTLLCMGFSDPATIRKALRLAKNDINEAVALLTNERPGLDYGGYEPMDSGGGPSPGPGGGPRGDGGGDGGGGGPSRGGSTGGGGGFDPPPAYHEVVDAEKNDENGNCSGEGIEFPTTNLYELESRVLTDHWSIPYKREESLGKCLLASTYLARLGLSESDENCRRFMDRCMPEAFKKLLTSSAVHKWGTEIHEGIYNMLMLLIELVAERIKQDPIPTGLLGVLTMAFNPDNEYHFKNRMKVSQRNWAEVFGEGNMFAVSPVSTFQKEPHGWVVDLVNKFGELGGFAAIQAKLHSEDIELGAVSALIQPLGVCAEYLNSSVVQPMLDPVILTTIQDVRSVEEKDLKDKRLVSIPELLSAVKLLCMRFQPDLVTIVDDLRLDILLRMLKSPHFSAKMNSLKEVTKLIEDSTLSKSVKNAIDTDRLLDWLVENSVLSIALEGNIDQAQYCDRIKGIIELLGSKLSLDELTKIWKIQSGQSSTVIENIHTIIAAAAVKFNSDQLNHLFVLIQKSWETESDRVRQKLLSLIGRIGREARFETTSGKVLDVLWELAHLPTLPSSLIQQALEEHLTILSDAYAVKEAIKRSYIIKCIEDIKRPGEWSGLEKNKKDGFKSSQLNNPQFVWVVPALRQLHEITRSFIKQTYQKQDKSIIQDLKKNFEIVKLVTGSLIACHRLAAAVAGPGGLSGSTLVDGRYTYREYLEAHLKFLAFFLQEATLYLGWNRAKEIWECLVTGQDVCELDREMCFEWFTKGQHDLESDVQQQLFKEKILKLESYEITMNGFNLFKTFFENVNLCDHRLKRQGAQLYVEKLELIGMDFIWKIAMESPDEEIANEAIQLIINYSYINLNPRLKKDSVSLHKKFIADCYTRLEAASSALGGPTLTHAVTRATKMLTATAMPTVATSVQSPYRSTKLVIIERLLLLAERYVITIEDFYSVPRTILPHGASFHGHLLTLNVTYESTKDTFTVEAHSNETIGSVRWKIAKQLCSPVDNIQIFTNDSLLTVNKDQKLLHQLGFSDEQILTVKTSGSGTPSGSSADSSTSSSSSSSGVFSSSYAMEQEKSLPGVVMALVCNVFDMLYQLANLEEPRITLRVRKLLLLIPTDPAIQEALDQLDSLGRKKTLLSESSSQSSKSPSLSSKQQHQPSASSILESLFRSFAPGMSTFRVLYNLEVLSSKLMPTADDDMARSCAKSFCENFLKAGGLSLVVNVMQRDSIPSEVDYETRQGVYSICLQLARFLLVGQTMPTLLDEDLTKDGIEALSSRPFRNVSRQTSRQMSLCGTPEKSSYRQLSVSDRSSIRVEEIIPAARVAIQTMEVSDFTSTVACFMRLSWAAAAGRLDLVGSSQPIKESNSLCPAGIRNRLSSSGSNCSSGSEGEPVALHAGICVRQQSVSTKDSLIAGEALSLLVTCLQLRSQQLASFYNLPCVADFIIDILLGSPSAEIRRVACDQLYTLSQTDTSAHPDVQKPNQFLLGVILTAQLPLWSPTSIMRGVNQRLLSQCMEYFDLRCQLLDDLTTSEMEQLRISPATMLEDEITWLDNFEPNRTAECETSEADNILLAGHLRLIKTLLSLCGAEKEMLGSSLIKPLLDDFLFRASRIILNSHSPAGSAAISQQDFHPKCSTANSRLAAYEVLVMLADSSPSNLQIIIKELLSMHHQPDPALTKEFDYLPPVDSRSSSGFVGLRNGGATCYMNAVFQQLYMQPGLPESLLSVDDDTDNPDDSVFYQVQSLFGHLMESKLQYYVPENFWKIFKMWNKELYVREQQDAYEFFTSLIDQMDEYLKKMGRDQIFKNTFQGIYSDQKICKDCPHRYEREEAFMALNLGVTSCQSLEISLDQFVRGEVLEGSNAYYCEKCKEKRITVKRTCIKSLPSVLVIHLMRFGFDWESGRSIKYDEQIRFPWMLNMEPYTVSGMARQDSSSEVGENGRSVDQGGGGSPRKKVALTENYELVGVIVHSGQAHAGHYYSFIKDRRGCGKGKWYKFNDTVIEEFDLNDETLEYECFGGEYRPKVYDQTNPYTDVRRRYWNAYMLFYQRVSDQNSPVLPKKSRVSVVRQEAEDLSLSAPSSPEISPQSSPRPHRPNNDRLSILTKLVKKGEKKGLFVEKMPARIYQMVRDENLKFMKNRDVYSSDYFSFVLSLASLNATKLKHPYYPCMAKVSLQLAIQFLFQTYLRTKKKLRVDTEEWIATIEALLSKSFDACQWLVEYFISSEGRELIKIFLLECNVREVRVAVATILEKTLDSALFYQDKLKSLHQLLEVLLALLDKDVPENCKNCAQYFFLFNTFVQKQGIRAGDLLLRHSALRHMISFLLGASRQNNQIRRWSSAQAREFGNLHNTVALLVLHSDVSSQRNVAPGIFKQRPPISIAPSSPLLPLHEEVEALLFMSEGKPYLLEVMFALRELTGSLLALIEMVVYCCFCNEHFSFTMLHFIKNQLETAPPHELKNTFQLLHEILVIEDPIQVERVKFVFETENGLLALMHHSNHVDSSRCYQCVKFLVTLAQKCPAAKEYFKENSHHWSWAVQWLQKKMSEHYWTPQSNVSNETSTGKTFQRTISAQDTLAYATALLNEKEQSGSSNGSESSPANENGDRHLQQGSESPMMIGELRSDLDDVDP

O=C(CCl)N1CCC(c2ccn[nH]2)C1 (centres undefined)
inactive: USP19 -0.276 | USP24 -0.326 | USP25 -0.433 | USP28 -0.425
